Measured values as given in PubChem BioAssay AID651756 (Johns Hopkins Ion Channel Center, 2012).
Potency and affinity values are given separately. Calls of active or inactive are those of the source.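 The calls were made as follows: active = dose curve could be fitted and remaining uptake under 40% of control at 33.3 µM; inactive = the rest.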

Target: High affinity choline transporter 1 (Homo sapiens) (UniProt Q9GZV3)
Assay: choline transporter CHT inhibition potency – cell-based, 3H-choline uptake, radioactive, HEK293 CHT LV-AA, orthogonal assay for CHT inhibitor project, dose response (AID 651756)
Settings: HEK293 CHT cells, scintillation; series mostly up to 33.3 µM

Sequence of High affinity choline transporter 1 (Homo sapiens) (Q9GZV3 whole entry, looked up): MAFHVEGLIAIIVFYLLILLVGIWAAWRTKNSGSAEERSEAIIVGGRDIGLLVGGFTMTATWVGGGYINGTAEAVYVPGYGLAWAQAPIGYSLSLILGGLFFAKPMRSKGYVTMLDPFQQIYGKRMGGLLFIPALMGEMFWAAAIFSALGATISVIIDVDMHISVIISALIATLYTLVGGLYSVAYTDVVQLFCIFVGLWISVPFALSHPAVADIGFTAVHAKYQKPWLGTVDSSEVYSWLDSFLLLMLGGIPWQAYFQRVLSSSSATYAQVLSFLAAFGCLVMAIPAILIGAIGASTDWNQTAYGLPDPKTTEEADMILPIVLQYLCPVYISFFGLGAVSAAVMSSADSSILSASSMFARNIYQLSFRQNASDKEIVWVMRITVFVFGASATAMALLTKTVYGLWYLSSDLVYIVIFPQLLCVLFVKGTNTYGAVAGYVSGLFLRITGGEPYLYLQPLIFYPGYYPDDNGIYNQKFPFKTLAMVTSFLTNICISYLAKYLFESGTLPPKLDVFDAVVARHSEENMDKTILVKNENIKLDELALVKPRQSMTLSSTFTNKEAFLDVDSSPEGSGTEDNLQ

outcome, inactive:
O=C1CC(c2ccccc2)C(=O)N1c1ccc(S(=O)(=O)Nc2ccccn2)cc1 (stereo not drawn)
Cc1cc(C)c(C(=O)Nc2ccc(S(=O)(=O)N(C)c3ccccn3)cc2)c(C)c1
O=C(Nc1ccc(S(=O)(=O)Nc2ccccn2)cc1)c1cccc(-c2ccccc2)c1
Cc1c(C(=O)Nc2ccc(S(=O)(=O)Nc3ccccn3)cc2)cccc1[N+](=O)[O-]
O=C(Nc1ccc(S(=O)(=O)Nc2ccccn2)cc1)c1ccccc1-c1ccccc1
O=C(Nc1ccc(S(=O)(=O)Nc2ccccn2)cc1)c1cccc2ccccc12
Cc1ccc(C(=O)Nc2ccc(S(=O)(=O)Nc3ccccn3)cc2)c(C)c1
Cc1cccc(C(=O)Nc2ccc(S(=O)(=O)Nc3ccccn3)cc2)c1
O=C1CC2(CCCCC2)C(=O)N1c1ccc(S(=O)(=O)Nc2ccccn2)cc1
O=C(Nc1ccc(S(=O)(=O)Nc2ccccn2)cc1)c1cccc(Cl)c1
Cc1cccc(C(=O)Nc2ccc(S(=O)(=O)Nc3ccccn3)cc2)c1C
O=C1C(c2ccccc2)C(c2ccccc2)C(=O)N1c1ccc(S(=O)(=O)Nc2ccccn2)cc1 (stereo not drawn)
O=C(Nc1ccc(S(=O)(=O)Nc2ccccn2)cc1)c1ccc(Cl)cc1
O=C(Nc1ccc(S(=O)(=O)Nc2ccccn2)cc1)c1ccc2c(c1)CCCC2
O=C(Nc1ccc(S(=O)(=O)Nc2ccccn2)cc1)c1ccc(C(F)(F)F)cc1
O=C(Nc1ccc(S(=O)(=O)Nc2ccccn2)cc1)c1ccc(Cc2ccccc2)cc1
Cc1ccc(C(=O)Nc2ccc(S(=O)(=O)Nc3ccccn3)cc2)cc1
Cc1cc(C)c(C(=O)Nc2ccc(S(=O)(=O)Nc3ccccc3)cc2)c(C)c1
COc1cc(C)ccc1C(=O)Nc1ccc(S(=O)(=O)Nc2ccccn2)cc1
Cc1ccccc1C(=O)Nc1ccc(S(=O)(=O)Nc2ccccn2)cc1
Cc1ccc(C(=O)Nc2ccc(S(=O)(=O)Nc3ccccn3)cc2)c2ccccc12
O=C1c2cccc(F)c2C(=O)N1c1ccc(S(=O)(=O)Nc2ccccn2)cc1
O=C1c2cccc(Cl)c2C(=O)N1c1ccc(S(=O)(=O)Nc2ccccn2)cc1
Cc1cc(F)ccc1C(=O)Nc1ccc(S(=O)(=O)Nc2ccccn2)cc1
O=C(Nc1ccc(S(=O)(=O)Nc2ccccn2)cc1)c1cccc(C(F)(F)F)c1
CC1(c2ccccc2)CC(=O)N(c2ccc(S(=O)(=O)Nc3ccccn3)cc2)C1=O (stereo not drawn)
O=C1c2ccccc2C(=O)N1c1ccc(S(=O)(=O)Nc2ccccn2)cc1
O=C1c2ccc(Cl)cc2C(=O)N1c1ccc(S(=O)(=O)Nc2ccccn2)cc1
